Test results taken from PubChem BioAssay.
Activity calls are given as the source filed them. Unless noted, how the calls were made is not given here.

Key:
[1] = resazurin metabolic signal in HepG2 cells – cell-based, resazurin fluorescence, 24 h, PK04 Diversity Set, profiling panel (AID 1172); conditions: HepG2 viability, higher = more signal; further: test concentration not given here
[2] = budding yeast growth changes without added modifier – OD600, strain BY4716, 24 h, basal condition, primary screen (AID 1173); conditions: S. cerevisiae BY4716 growth, OD600, 24 h; higher = more signal, called active from +8 up or from −8 down
[3] = viability profiling in MM1S myeloma cells – cell-based, resazurin fluorescence, basal, 24 h, PK04 Diversity Set, profiling panel (AID 1174); conditions: higher = more signal, called active from +8 up or from −8 down;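 further: MM1S multiple myeloma cell line; test concentration not given here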
[4] = target: Dihydroorotate dehydrogenase (quinone), mitochondrial (Plasmodium falciparum (isolate 3D7)) (UniProt Q08210); assay: inhibition of P. falciparum DHODH – biochemical, C-terminal His tag, absorbance 600 nm, primary screen (AID 1175); conditions: PfDHODH enzyme, DCIP absorbance 600 nm; higher = more signal, called active from +8 up or from −8 down;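 further: recombinant parasite enzyme with a five histidine tag at its C terminus; test concentration not given here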
Sequence of Dihydroorotate dehydrogenase (quinone), mitochondrial (Plasmodium falciparum (isolate 3D7)) (Q08210 whole entry, looked up): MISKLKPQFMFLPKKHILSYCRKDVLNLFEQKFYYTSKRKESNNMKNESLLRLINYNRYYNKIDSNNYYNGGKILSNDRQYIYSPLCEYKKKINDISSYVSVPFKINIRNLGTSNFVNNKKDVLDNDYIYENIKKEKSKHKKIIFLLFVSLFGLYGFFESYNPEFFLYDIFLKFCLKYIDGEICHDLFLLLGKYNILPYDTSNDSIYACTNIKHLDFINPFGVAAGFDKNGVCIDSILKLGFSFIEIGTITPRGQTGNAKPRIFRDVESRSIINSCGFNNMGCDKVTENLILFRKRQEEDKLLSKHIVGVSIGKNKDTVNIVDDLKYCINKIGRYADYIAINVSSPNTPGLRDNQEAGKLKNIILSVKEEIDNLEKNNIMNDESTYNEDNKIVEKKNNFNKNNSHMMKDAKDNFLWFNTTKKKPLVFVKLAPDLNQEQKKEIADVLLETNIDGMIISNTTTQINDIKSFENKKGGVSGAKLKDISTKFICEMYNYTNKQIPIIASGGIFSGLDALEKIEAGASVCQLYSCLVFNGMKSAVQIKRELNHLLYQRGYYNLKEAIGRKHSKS

[5] = inhibition of PAO1 biofilm formation – strain PAO1, LB-PBS medium, absorbance 600 nm, primary screen (AID 1176); further: test concentration not given here; conditions: P. aeruginosa PAO1 growth/biofilm, A600, 12 h; higher = more signal
[6] = growth modulation of vineyard yeast isolate – strain RM11-1a, OD600, basal, 24 h, primary screen (AID 1177);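 further: cultures grown under basal conditions with no added stressor; test concentration not given here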; conditions: S. cerevisiae RM11-1a growth, OD600, 24 h; higher = more signal, called active from +8 up or from −8 down
[7] = growth of efflux-deficient E. coli DRC39 – strain DRC39, OD650, 24 h, E. coli filamentation inducers, primary screen (AID 1178);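 further: growth measured as culture turbidity by optical density at 650 nm; test concentration not given here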; conditions: E. coli DRC39 acrAB, higher = more signal, called active from +8 up or from −8 down
[8] = growth of efflux-deficient E. coli DRC39 – strain DRC39, OD650, 48 h, E. coli filamentation inducers, primary screen (AID 1179);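 further: screen aims at cell division blockers that make cells filament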; conditions: E. coli DRC39 delta-acrAB growth, higher = more signal, called active from +8 up or from −8 down
[9] = viability profiling in RPMI8226 myeloma cells – cell-based, resazurin fluorescence, basal, 24 h, PK04 Diversity Set, profiling panel (AID 1180); conditions: higher = more signal;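 further: RPMI8826 multiple myeloma cell line at 5000 cells per well; test concentration not given here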
[10] = target: E3 ubiquitin-protein ligase XIAP (Homo sapiens) (UniProt P98170); assay: small molecules binding XIAP protein – biophysical, small-molecule microarray, fluorescence 635 nm, primary screen (AID 1181); conditions: higher = more signal;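 further: score merges 667 nm emission and signal to noise over triplicate slides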
Sequence of E3 ubiquitin-protein ligase XIAP (Homo sapiens) (P98170 whole entry, looked up): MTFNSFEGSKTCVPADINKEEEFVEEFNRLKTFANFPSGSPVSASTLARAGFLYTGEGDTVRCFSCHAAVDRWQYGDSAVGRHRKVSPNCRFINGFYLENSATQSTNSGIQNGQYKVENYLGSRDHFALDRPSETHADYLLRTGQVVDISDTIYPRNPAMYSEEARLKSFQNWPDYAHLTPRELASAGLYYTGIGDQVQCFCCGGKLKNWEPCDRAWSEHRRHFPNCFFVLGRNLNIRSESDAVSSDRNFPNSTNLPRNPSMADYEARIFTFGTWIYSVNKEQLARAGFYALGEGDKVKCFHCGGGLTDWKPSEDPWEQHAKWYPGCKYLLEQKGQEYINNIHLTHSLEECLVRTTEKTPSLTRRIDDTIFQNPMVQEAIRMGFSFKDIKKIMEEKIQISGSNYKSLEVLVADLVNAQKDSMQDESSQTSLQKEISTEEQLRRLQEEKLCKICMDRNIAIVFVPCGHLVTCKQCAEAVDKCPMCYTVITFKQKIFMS

| Structure (SMILES) | z-score [1] | z-score [2] | z-score [3] | composite z-score [4] | z-score [5] | z-score [6] | z-score [7] | z-score [8] | z-score [9] | composite z-score [10] |
| --- | --- | --- | --- | --- | --- | --- | --- | --- | --- | --- |
| COC(=O)[C@@]1(Cc2ccc(F)cc2)[C@H]2c3cc(C(=O)N4CCCC4)n(C)c3C[C@H]2CN1C(=O)c1ccccc1 | 0.0015 | -1.24 (inactive) | -0.698 (inactive) | -0.316 (inactive) | 0.523 (inactive) | 0.309 (inactive) | -0.359 (inactive) | -0.482 (inactive) | -0.069 | 0.49 |
| C=C(COC)C(=O)CC[C@H](OC(C)=O)c1ccc(OCCO)cc1 | -0.429 | -0.408 (inactive) | -0.267 (inactive) | -0.998 (inactive) | -0.116 (inactive) | -0.83 (inactive) | -0.238 (inactive) | 0.53 (inactive) | -0.873 | -0.326 |
| CCCCC(=O)N(CCN1CCOCC1)[C@@H]1CC(C(=O)NCCO)=C[C@H](Oc2c(I)cc(CO)cc2OC)[C@H]1O | 0.246 | -1.23 (inactive) | 0.0671 (inactive) | 0.229 (inactive) | 0.118 (inactive) | 0.615 (inactive) | 1.34 (inactive) | 1.15 (inactive) | 0.29 | -0.22 |
| COc1cc(NN2C(C(O)c3cc(OC)c(OC)c(OC)c3)C=CC3C(=O)N(c4ccccc4)C(=O)C32)cc(OC)c1OC (stereo not given) | -1.95 | 0.585 (inactive) | -1.19 (inactive) | -1.42 (inactive) | 0.366 (inactive) | -0.147 (inactive) | -0.585 (inactive) | -0.511 (inactive) | -1.71 | 0.074 |
| COc1ccc([Si](C)(C)[C@H]2[C@H](CCO)O[C@@]3(C(=O)N(Cc4ccccc4)c4ccc(N5CCOC5=O)cc43)[C@@H]2C)cc1 | -1.27 | 1.12 (inactive) | -3.35 (inactive) | 0.0738 (inactive) | 2.41 (inactive) | 4.25 (inactive) | 0.895 (inactive) | 0.0981 (inactive) | -2.64 | -0.135 |
| C[C@@]12COC[C@]13C=C(Br)[C@H](C2)[C@@]1(CO1)C3=O | 0.138 | -1.38 (inactive) | -0.0295 (inactive) | -0.658 (inactive) | -0.259 (inactive) | -0.187 (inactive) | -0.651 (inactive) | -0.534 (inactive) | 0.219 | -0.154 |
| C=C[C@H](C)[C@H](OC(=O)Nc1ccc(OC)cc1)c1ccc(OCCO)cc1 | -0.178 | -5.91 (inactive) | 1.69 (inactive) | -0.285 (inactive) | 0.413 (inactive) | -0.354 (inactive) | 1.43 (inactive) | 0.465 (inactive) | 0.603 | 0.34 |
| COc1ccc([Si](C)(C)[C@@H]2[C@@H](CC(=O)N3Cc4ccccc4C[C@H]3CO)O[C@]3(C(=O)N(Cc4ccc(N5CCC5=O)cc4)c4ccccc43)[C@H]2C)cc1 | 0.353 | 0.457 (inactive) | -0.736 (inactive) | -3 (inactive) | 1.45 (inactive) | 2.01 (inactive) | 0.7 (inactive) | 0.613 (inactive) | -0.536 | 0.177 |
| [N-]=[N+]=NCc1ccccc1[C@H]1OC(c2ccc(OCCCO)cc2)=N[C@@]1(Cc1ccccc1)C(=O)NCCN1CCOCC1 | 0.292 | -1.62 (inactive) | -0.206 (inactive) | -0.905 (inactive) | 1.26 (inactive) | -0.557 (inactive) | 2.89 (inactive) | 0.763 (inactive) | 0.16 | 0.785 |
| NC(=O)[C@@H]1[C@H]2C(=O)O[C@H](c3ccccc3)[C@H](c3ccccc3)N2[C@H](c2ccc(OCCO)cc2)[C@@]12C(=O)Nc1ccc(C#CCCO)cc12 | -0.632 | -0.349 (inactive) | -0.729 (inactive) | -1.26 (inactive) | 1.42 (inactive) | 1.27 (inactive) | 0.544 (inactive) | 0.721 (inactive) | -0.83 | 0.216 |
| C=C(/C(=C/C[C@@H](OC(C)=O)c1ccc(CO)o1)c1cc(C(=O)OC)ccc1OC)C(C)C | -0.0187 | -0.367 (inactive) | -0.912 (inactive) | -0.805 (inactive) | 0.731 (inactive) | 0.4 (inactive) | 0.769 (inactive) | 0.533 (inactive) | -0.0967 | 0.146 |
| COc1ccc(C#Cc2ccc3c(c2)[C@]2(C(=O)N3)[C@H](C(=O)Nc3nc4ccccc4s3)[C@H]3C(=O)O[C@H](c4ccccc4)[C@H](c4ccccc4)N3[C@@H]2c2ccccc2OCCO)cc1 | 0.154 | 1.08 (inactive) | 0.303 (inactive) | -5.43 (inactive) | 2.69 (inactive) | 1.66 (inactive) | 0.82 (inactive) | 0.413 (inactive) | 1.5 | 0.0507 |
| CN(C)CCCNC(=O)[C@@H]1c2ccccc2C(=O)N(C2CCCCC2)[C@H]1c1ccc(CO)cc1 | 0.848 | -0.737 (inactive) | 0.749 (inactive) | -0.151 (inactive) | 0.0714 (inactive) | 0.409 (inactive) | -0.101 (inactive) | 0.515 (inactive) | 0.988 | -0.157 |
| O=C1c2ccccc2[C@](Cc2ccccc2I)(C(=O)NC2CC2)[C@H](c2ccc(CO)cc2)N1Cc1ccccc1C(F)(F)F | -0.113 | -0.637 (inactive) | 0.762 (inactive) | 0.129 (inactive) | 0.842 (inactive) | 0.108 (inactive) | 0.169 (inactive) | -0.707 (inactive) | 0.154 | 0.125 |
| COC(=O)[C@@]1(Cc2ccc(F)cc2)[C@H]2c3cc(C(=O)N(C)C)n(Cc4ccc(O)c(OC)c4)c3C[C@H]2CN1C(=O)c1ccccc1 | -0.338 | 1.15 (inactive) | 0.0463 (inactive) | -0.764 (inactive) | 1.72 (inactive) | 0.301 (inactive) | 0.373 (inactive) | -1.35 (inactive) | -0.997 | 0.0812 |
| COCCCNC(=O)[C@@]1(c2ccc([N+](=O)[O-])cc2)CC(=O)N(CC23CC4CC(CC(C4)C2)C3)[C@@H]1c1ccc(CO)cc1I | -2.61 | 1.02 (inactive) | -3.15 (inactive) | 1.11 (inactive) | 0.457 (inactive) | 2.43 (inactive) | -0.0284 (inactive) | -0.107 (inactive) | -3.52 | 0.144 |
| CC(C)OC(=O)CC(=O)CC(O)c1ccc([N+](=O)[O-])cc1 (stereo not given) | -0.55 | -1.41 (inactive) | -0.119 (inactive) | -1.12 (inactive) | -0.088 (inactive) | 0.0857 (inactive) | -0.346 (inactive) | 0.0547 (inactive) | -0.0948 | -0.212 |
| CCc1cccc(NC(=O)O[C@H]2[C@H](OC(=O)Nc3ccccc3)[C@H](OC(=O)Nc3ccccc3)[C@@H](OC)O[C@@H]2CO)c1 | -3.47 | 0.885 (inactive) | -4.46 (inactive) | 0.0661 (inactive) | 1.78 (inactive) | 1.12 (inactive) | 0.0415 (inactive) | 0.0166 (inactive) | -6.11 | 0.306 |
| COc1ccc(C(O)C2C=CC3C(=O)N(c4ccccc4)C(=O)C3N2Nc2ccccc2F)cc1 (stereo not given) | -0.229 | -0.359 (inactive) | -0.0646 (inactive) | -0.0377 (inactive) | 0.987 (inactive) | -0.687 (inactive) | -0.548 (inactive) | -0.869 (inactive) | 0.435 | 0.483 |
| O=c1cccc(-c2ccc(F)cc2)o1 | 0.0278 | -0.576 (inactive) | 0.306 (inactive) | -0.555 (inactive) | -0.088 (inactive) | 0.18 (inactive) | -0.561 (inactive) | -0.165 (inactive) | -0.739 | -0.167 |
| COc1cc(NN2C(C(O)C3CCCCC3)C=CC3C(=O)N(C)C(=O)C32)cc(OC)c1OC (stereo not given) | -0.721 | 1.28 (inactive) | -1.43 (inactive) | -0.187 (inactive) | 0.462 (inactive) | 0.668 (inactive) | -0.276 (inactive) | -0.498 (inactive) | -1.35 | 0.279 |
| CCOC(=O)C[C@H]1[C@H](OC(=O)c2cc3ccccc3oc2=O)[C@@H](NC(=O)c2ccc3ccccc3c2)c2cc(OCCCO)ccc2N1C(=O)Cc1ccc(OC)cc1 | 0.98 | -0.399 (inactive) | -0.0697 (inactive) | 0.0533 (inactive) | -0.304 (inactive) | 0.0085 (inactive) | 0.406 (inactive) | -0.224 (inactive) | -0.137 | -0.169 |
| [N-]=[N+]=NCc1ccccc1[C@@H]1OC(c2ccc(OCCCO)cc2)=N[C@]1(Cc1ccccc1)C(=O)NCCN1CCOCC1 | -0.195 | -0.559 (inactive) | 0.162 (inactive) | 1.16 (inactive) | -0.279 (inactive) | 1.89 (inactive) | 2.23 (inactive) | 0.528 (inactive) | -0.0015 | -0.0125 |
| C=CCNC(=O)[C@@H]1[C@H]2C(=O)O[C@H](c3ccccc3)[C@H](c3ccccc3)N2[C@H](c2ccc(O)cc2)[C@@]12C(=O)N(C(=O)OCCOC)c1ccc(C#CCCO)cc12 | 0.02 | -0.363 (inactive) | -1.12 (inactive) | -0.855 (inactive) | 0.249 (inactive) | 0.782 (inactive) | 0.37 (inactive) | 0.479 (inactive) | -0.299 | -0.0749 |
